Compounds with a hit are over-represented: about 3.9% of the library has one in this group of screens.
SUMO Mot1 rescue – inhibitors of SUMOylation pathway: yeast Mot1-301 growth rescue | S. cerevisiae Mot1-301 growth rescue, ATP luminescence, 38.5C; percent above DMSO median, 100 means doubled | growth rescue, % at 18.8 µM | 1% of 320,000 active;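 active means every valid replicate shows activation above 250% relative to neutral control wells; inactive means the rest, any valid replicate at or below 250%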;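 further: OY570 slx delta 5 strain wells were the positive control but not used for scaling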
Casp6 inh – blocks human caspase-6 cleavage activity. P55212. purified caspase-6, Z-VEID-R110 cleavage fluorescence. inhibition, % at 12.5 µM. 0.53% of 350,000 active. AID 686996;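 active means mean inhibition across replicates at least about 35%, with every replicate also reaching that limit, limit read from the data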;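 further: 0% = median of neutral control wells and 100% = no fluorescence left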
Target sequence (P55212 24-179 limits assumed): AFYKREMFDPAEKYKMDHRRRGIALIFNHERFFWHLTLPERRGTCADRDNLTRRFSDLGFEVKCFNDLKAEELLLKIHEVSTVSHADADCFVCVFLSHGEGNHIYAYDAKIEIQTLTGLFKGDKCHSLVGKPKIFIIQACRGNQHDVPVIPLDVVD
Target sequence (P55212 194-293 limits assumed): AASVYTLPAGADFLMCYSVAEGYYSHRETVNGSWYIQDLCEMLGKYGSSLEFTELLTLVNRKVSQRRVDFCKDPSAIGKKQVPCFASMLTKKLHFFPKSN
N-glyco inh – blocks N-linked glycosylation in D54 reporter cells. D54 ERlucT glycosylation luciferase reporter, 24 h; percent of 100 nM tunicamycin response. reporter increase, % at 12.5 µM. 0.23% of 360,000 active. AID 588692;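 active means mean luciferase reporter signal, scaled so untreated is 0 and the glycosylation-blocking control 100, at or above a set limit in every replicate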;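 further: luciferase carries N-glycosylation sites so blocking glycosylation raises the light; 0% = median of neutral control wells and 100% = median of 100 nM tunicamycin wells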
CDK5 inh – inhibitors of human CDK5/p35 kinase; Q00535+Q15078; Recombinant CDK5/p35, ADP-Glo luminescence, 60 min; 0.01% of 330,000 active; inhibition, % at 10 µM;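 active means highest replicate inhibition of at least 50% and at least 75% of replicates reaching 50%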;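 further: plate controls were DMSO neutral control for no effect and GW8510 at 10 µM for full effect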
ALR H2O2 inh – human ALR oxidase inhibition via reduced H2O2 | purified ALR, DTT oxidation, H2O2 HRP-luminol luminescence | inhibition, % (no concentration beside the values) | 3.8% of 290,000 active | AID 485317;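 active means mean replicate inhibition above about 79%, with every replicate also reaching it, limit read from the data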
Target sequence (P55789 whole entry, looked up): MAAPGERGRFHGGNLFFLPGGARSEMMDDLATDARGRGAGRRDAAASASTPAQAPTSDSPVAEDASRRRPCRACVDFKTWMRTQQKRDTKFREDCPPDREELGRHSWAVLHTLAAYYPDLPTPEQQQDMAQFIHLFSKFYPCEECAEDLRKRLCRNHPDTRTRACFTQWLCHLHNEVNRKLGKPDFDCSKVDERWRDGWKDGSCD
NSD2 inh – inhibitors of human histone methyltransferase NSD2. NSD2 peptide methylation, AlphaScreen, 120 min. inhibition, % at 12.5 µM. 0.54% of 310,000 active. AID 743445; in the data active means inhibition above about 50%
Starred values were filed as active, the others as inactive; nt = no result shown.

SMILES	SUMO Mot1 rescue	Casp6 inh	N-glyco inh	CDK5 inh	ALR H2O2 inh	NSD2 inh
CC(=O)/C(=N/Nc1cccc(Cl)c1)N1CCOCC1	34	nt	-1	2	98*	nt
O=c1c(OC2OC(CO)C(O)C(O)C2OC2OC(CO)C(O)C(O)C2O)c(-c2ccc(O)cc2)oc2cc(O)cc(O)c12 (configuration not stated)	1	46*	3	1	23	nt
Oc1cccc(Nc2ncnc3ccccc23)c1	6	-2	1	-1	71	1
Cc1ccc(N2CCN(S(=O)(=O)c3nnc(NC(=O)c4ccco4)s3)CC2)cc1	-2	-2	1	0	97*	nt
CCN(C(=O)CSc1nnc(-c2ccc(C)cc2)n1N)c1c(N)n(Cc2ccccc2)c(=O)[nH]c1=O	nt	1	0	0	nt	0
Cn1c(=O)[nH]c(=O)c2c1nc(N1CCCC1)n2CCCSc1nc2ccccc2o1	-5	nt	-1	0	5	2
CC(C)NC(=O)N(C)C[C@@H]1Oc2ccc(NC(=O)Nc3ccccc3)cc2C(=O)N([C@H](C)CO)C[C@H]1C	nt	1	nt	nt	nt	nt
COc1ccc(NC(=O)CSc2nnc(Cc3ccc(C)cc3)c(=O)n2N)cc1OC	7	-2	-4	1	91*	-3
CC(C)CN1CN(Cc2ccco2)CNC1=S	5	nt	0	-1	1	0
C[C@@H]1CN([C@H](C)CO)C(=O)c2cc(NS(C)(=O)=O)ccc2O[C@@H](C)CCCCO[C@@H]1CN(C)Cc1ccccc1	nt	-1	nt	nt	nt	nt
C[C@H]1CCCCO[C@@H](CN(C)C(=O)CCC(F)(F)F)[C@@H](C)CN([C@@H](C)CO)C(=O)c2cc(NS(=O)(=O)c3ccccc3)ccc2O1	nt	-3	nt	nt	nt	nt
CN(C)S(=O)(=O)c1ccc(C(=O)NC(=O)CSc2ccccc2)cc1	-10	nt	2	-1	7	3
O=C(N/N=C/c1ccc(O)c(O)c1O)/C(=C/c1ccc([N+](=O)[O-])cc1)NC(=O)c1ccccc1	-12	nt	9	0	91*	-4
COc1cccc(NC(=O)N2CC(=O)N3[C@H](CO)[C@@H](c4ccc(C#CCC5CCCC5)cc4)[C@H]3C2)c1	nt	0	nt	nt	nt	nt
COc1ccc(S(=O)(=O)Nc2ccc3c(c2)C(=O)N([C@@H](C)CO)C[C@@H](C)[C@@H](CN(C)C(=O)NC2CCCCC2)O3)cc1	nt	1	nt	nt	nt	nt
COC(=O)C(=O)C1CCc2c(Cl)cc(OC)c(OC)c2C1=O (configuration not stated)	nt	79*	2	-1	nt	nt
O=C(NCc1n[nH]c(=S)n1-c1cccc(Cl)c1)c1ccc(S(=O)(=O)N2CCCC2)cc1	-11	nt	1	2	94*	-5
CCc1cc(=O)[nH]c(SCc2cccc3ccccc23)n1	-17	nt	0	1	98*	3
C[C@@H]1CCCCO[C@H](CN(C)S(=O)(=O)c2cn(C)cn2)[C@@H](C)CN([C@@H](C)CO)C(=O)c2cc(NC(=O)Nc3ccc(F)cc3)ccc2O1	nt	0	nt	nt	nt	nt
O=c1c(O[C@H]2O[C@@H](CO)[C@H](O)[C@@H](O)[C@@H]2O)c(-c2ccc(O)cc2)oc2cc(O)cc(O)c12	-3	23	1	0	87*	nt
CN(C)CCCn1c(SCC(=O)N2c3ccccc3Sc3ccccc32)nc2ccccc2c1=O	10	-10	-13	1	97*	9
Cc1ccc(NC(=O)Nc2cccs2)cc1	596	nt	-1	0	98*	-2
CCCN1C(=O)S/C(=C/c2ccc(N3CCOCC3)o2)C1=O	-16	9	3	3	99*	4
OC[C@H]1[C@H](c2ccc(-c3ccc(F)cc3)cc2)[C@@H]2CN(Cc3cccnc3)CCCCN12	nt	60*	nt	nt	nt	nt
Cc1ccc(S(=O)(=O)N(C)C[C@@H]2OCCCC[C@@H](C)Oc3ccc(NC(=O)c4ccncc4)cc3C(=O)N([C@@H](C)CO)C[C@H]2C)cc1	nt	1	nt	nt	nt	nt
SMILES	SUMO Mot1 rescue	Casp6 inh	N-glyco inh	CDK5 inh	ALR H2O2 inh	NSD2 inh
CN1C(=O)c2cc(NC(=O)C3CCCC3)ccc2OC[C@@H]2O[C@@H](CC(=O)Nc3ccccc3)CC[C@H]21	nt	1	nt	nt	nt	nt
CNC[C@H]1OCCCC[C@H](C)Oc2ccc(N(C)C)cc2C(=O)N([C@@H](C)CO)C[C@@H]1C	nt	2	nt	nt	nt	nt
CCn1c(SCC(=O)N/N=C/c2cc(OC)c(O)c(OC)c2)nc2ccccc21	46	nt	-1	1	99*	0
COC(=O)c1ccc2c(c1)C(C)(C)C(/C=C/c1ccc(OC)c(OC)c1OC)=[N+]2C	-11	nt	-8	1	39	-2
Cc1nc2sc3c(c2c(=O)[nH]1)CCC3	-9	nt	2	1	-2	-1
CC1(C)OC(=O)C2(Cc3ccccc3N3CCCCC32)C(=O)O1 (configuration not stated)	-2	nt	2	-2	99*	-3
C[C@H]1CN([C@@H](C)CO)C(=O)c2cc(-c3ccc(C#N)cc3)cnc2O[C@@H]1CN(C)C(=O)CN(C)C	nt	-14	nt	nt	nt	nt
O=C(Nc1ccc(Cl)cc1)N[C@@H]1CC[C@H](CCNS(=O)(=O)c2ccccc2F)O[C@H]1CO	nt	0	nt	nt	nt	nt
CSc1nc2ccc(Nc3nc(N4CCOCC4)nc(N4CCOCC4)n3)cc2s1	-3	nt	-10	-3	98*	nt
O=C(C1CC1)N1[C@H](CO)[C@@H]2c3ccccc3N(S(=O)(=O)c3ccccc3)C[C@@H]21	nt	-3	nt	nt	nt	nt
CCc1ccc(-n2cc(-c3ccc([N+](=O)[O-])cc3)[nH]c2=S)cc1	13	-1	1	0	-7	3
CC(=O)NCCOC(=O)Nc1sc(=S)n(C)c1C	-11	nt	1	2	43	0
O=C(O)c1ccc(N2C(=O)c3cccc4cccc(c34)C2=O)cc1	-18	-1	5	0	-5	-2
Cc1noc(C)c1S(=O)(=O)N(C)C[C@@H]1OCCCC[C@@H](C)Oc2ccc(NC(=O)Nc3cccc4ccccc34)cc2C(=O)N([C@@H](C)CO)C[C@H]1C	nt	-1	nt	nt	nt	nt
COC(=O)N(C)C[C@@H]1OCc2ccccc2-c2ccccc2C(=O)N([C@@H](C)CO)C[C@@H]1C	nt	0	nt	nt	nt	nt
CCCN1CNc2c(c(=O)[nH]c(=S)n2CCc2ccccc2)C1	68	2	1	0	91*	-2
CN(C)c1ccc(/C=N/NC(=O)CCC(=O)NCc2ccccc2)cc1	6	nt	4	-2	87*	3
COc1ccccc1-c1c(-c2ccc(O)cc2O)n[nH]c1C(F)(F)F	-14	5	0	1	97*	0
O=C(CSc1nnnn1-c1ccc(F)cc1)c1ccc(O)c(O)c1	4	25	-5	1	98*	26
CCN(CC)c1ccc(NC(=O)c2cc(Cl)ccc2OC)cc1	415	nt	3	0	98*	2

High-throughput results from PubChem.
